From PubChem BioAssay (EPA / NIEHS)
Activity calls are given as the source filed them. How the source made its calls: active means hit-call score of the fitted dose curve at least 0.9, where 1 is the maximum; inactive means score below 0.9.

The compounds below were run against X-box-binding protein 1 (Homo sapiens) (UniProt P17861) (assay: ATG_Xbp1_CIS: Attagene CIS-FACTORIAL HepG2 Assay for human X-box Binding Protein 1 (XBP1) (AID 2282972)). Details: HepG2 XBP1 cis-element reporter, Attagene multiplex; actives raise or lower the signal.
Protocol: ATG_CIS is a cell-based, multiplexed-readout assay that uses HepG2, a human liver cell line, with measurements taken at 24 hours after chemical dosing in a 24-well plate.ATG_Xbp1_CIS is one of 52 assay component(s) measured or calculated from the ATG_CIS assay. It is designed to make measurements of mRNA induction, a form of inducible reporter, as detected with fluorescence intensity signals by Reverse transcription polymerase chain reaction (RT-PCR) and Capillary electrophoresis technology.Data from the assay component ATG_Xbp1_CIS was analyzed into 1 assay endpoint. This assay endpoint, ATG_Xbp1_CIS, was analyzed with bidirectional fitting relative to DMSO as the negative control and baseline of activity. Using a type of inducible reporter, measures of mRNA for gain or loss-of-signal activity can be used to understand the reporter gene at the transcription factor-level as they relate to the gene XBP1. Furthermore, this assay endpoint can be referred to as a primary readout, because this assay has produced multiple assay endpoints where this one serves a reporter gene function. To generalize the intended target to other relatable targets, this assay endpoint is annotated to the dna binding intended target family, where the subfamily is basic leucine zipper.
Human liver HepG2 cells are transiently transfected with multiple reporter transcription units (MRTUs) in 6-well plates using FuGene 6 reagent (Roche; 3 ml FuGene/1 mg DNA). The MRTU constructs are regulated by a cis-regulating element (promoter). […] A major difference between the CIS and TRANS system is that in CIS activities of endogenous TFs are measured, whereas the TRANS assay evaluates changes in activities of exogenous, chimeric NR-Gal4 proteins. […] At the end of 24 hour incubation, total RNA was isolated using TriZol reagent (Invitrogen). The isolated RNA is then reverse-transcribed using oligo(dT) primer and Mo-MLV reverse transcriptase (Invitrogen) with DNAse I (Ambion) treatment for 30 min. The one-tenth of the produced cDNA was amplified by PCR using Taq DNA polymerase (Invitrogen) and two reporter sequence-specific primers. The PCR products were fluorescently labeled by primer extension with 6-arboxyfluorescein (6-FAM) 5'-labeled reporter sequence-specific primer (2 min at 95 C, 20 s at 68 C and 10 min at 72 C) and these products were digested with 5U of HpaI (New England Biolabs) for 2h at 37 C. The fragments were purified using Qiaquick PCR columns (Qiagen), analyzed on an ABI 3130xL genetic analyzer (Applied Biosystems) with peak positions identified by using a set of X-rhodamine (ROX)-labeled MapMarker1000 molecular weight standards (BioVentures). The raw capillary electrophoresis data was processed using Attagraph software (Attagene).

X-box-binding protein 1 (Homo sapiens), sequence (P17861 whole entry, looked up): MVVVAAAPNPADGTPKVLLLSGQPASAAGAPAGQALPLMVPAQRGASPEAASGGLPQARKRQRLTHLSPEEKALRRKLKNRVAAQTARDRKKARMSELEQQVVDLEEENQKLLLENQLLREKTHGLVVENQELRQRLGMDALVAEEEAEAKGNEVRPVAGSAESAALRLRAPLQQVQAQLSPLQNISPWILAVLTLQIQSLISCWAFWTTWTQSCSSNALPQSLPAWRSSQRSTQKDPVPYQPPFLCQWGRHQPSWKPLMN

| SMILES | outcome | AC50 |
| --- | --- | --- |
| O=C(O)CCCCCCCCC(=O)O | inactive | – |
| Nc1ccc(Cl)c([N+](=O)[O-])c1 | inactive | – |
| CC1(C)CCC[C@]2(C)[C@H]3CCO[C@]3(C)CC[C@@H]12 | inactive | – |
| NCc1ccco1 | inactive | – |
| CCOc1ccccc1O | inactive | – |
| CCCCCCCCCCCC(=O)OCC(O)CO (stereo not given) | inactive | – |
| COc1cc(Cl)c(OC)cc1N | inactive | – |
| OCCc1ccccc1 | inactive | – |
| CCC(C)S (stereo not given) | inactive | – |
| C1CCOC1 | inactive | – |
| C=C(C)C1CC=C(C)C(=O)C1 (stereo not given) | inactive | – |
| CCCCCCCCCC(C)C=O (stereo not given) | inactive | – |
| CC=CC=CCOC(=O)C(C)C | inactive | – |
| Cc1cc(CCC(=O)OCCOCCOCCOC(=O)CCc2cc(C)c(O)c(C(C)(C)C)c2)cc(C(C)(C)C)c1O | inactive | – |
| CC(O)C1CCCCC1 (stereo not given) | inactive | – |
| CC(C)(C)C1=CC(=O)C(C(C)(C)C)=CC1=O | inactive | – |
| O=Cc1ccccc1S(=O)(=O)O | inactive | – |
| CC/C=C\CCOC(=O)CC | inactive | – |
| COc1ccc(OC)c(N=Nc2c(O)ccc3ccccc23)c1 | inactive | – |
| OCCOCCN1CCN(C2=Nc3ccccc3Sc3ccccc32)CC1 | inactive | – |

| SMILES | outcome | AC50 |
| --- | --- | --- |
| C=Cc1ccc(C(C)(C)C)cc1 | inactive | – |
| CC=Cc1ccc(OC)c(OC)c1 | inactive | – |
| C=C(C)[C@H]1CC=C(C)C(=O)C1 | inactive | – |
| CCCOC(=O)c1c(Cl)c(Cl)c(Cl)c(Cl)c1C(=O)OCCC | – | 130 µM (active) |
| CCCCCCOC(=O)C(C)C | inactive | – |
| CC(C)OCCO | inactive | – |
| COc1cc([C@@H]2c3cc4c(cc3[C@@H](O[C@@H]3O[C@@H]5CO[C@@H](C)O[C@H]5[C@H](O)[C@H]3O)[C@H]3COC(=O)[C@H]23)OCO4)cc(OC)c1O | inactive | – |
| OC[C@H]1O[C@@H]2O[C@H]3[C@H](O)[C@@H](O)[C@@H](O[C@H]4[C@H](O)[C@@H](O)[C@@H](O[C@H]5[C@H](O)[C@@H](O)[C@@H](O[C@H]6[C@H](O)[C@@H](O)[C@@H](O[C@H]7[C@H](O)[C@@H](O)[C@@H](O[C@H]8[C@H](O)[C@@H](O)[C@@H](O[C@H]9[C@H](O)[C@@H](O)[C@@H](O[C@H]1[C@H](O)[C@H]2O)O[C@@H]9CO)O[C@@H]8CO)O[C@@H]7CO)O[C@@H]6CO)O[C@@H]5CO)O[C@@H]4CO)O[C@@H]3CO | inactive | – |
| O=C1OC[C@H](Cc2cccc(O)c2)[C@H]1Cc1cccc(O)c1 | inactive | – |
| CCCCC(CC)COC(=O)c1ccc(O)cc1 (stereo not given) | inactive | – |
| C=CCN(CC=C)CC=C | inactive | – |
| CCC1CCCCC1 | inactive | – |
| CCCCC1CCC(O)CC1 (stereo not given) | inactive | – |
| O=C(CS)OCCOC(=O)CS | inactive | – |
| CCCCCCC(CO)CCCC (stereo not given) | inactive | – |
| Nc1c(Cl)cc(Cl)cc1[N+](=O)[O-] | inactive | – |
| COC(=O)C=C(C)CCC=C(C)C | inactive | – |
| CCCCCCCCN1CCCC1=O | inactive | – |
| CCNCCO | inactive | – |
| CC1=C(Br)C(=O)C(Br)=C/C1=C(/c1ccccc1S(=O)(=O)O)c1cc(Br)c(O)c(Br)c1C | inactive | – |
